In general, AC50 refers to the midpoint of the concentration-response curve, whichever way the signal moves.

Each structure is given as a SMILES string. Calls of active or inactive are those of the source. The calls were made as follows: active = hit-call score of the fitted dose curve at least 0.9, where 1 is the maximum; inactive = score below 0.9.

Read-out in the test: Matrix Metallopeptidase 1 (MMP1), MMP1 (gene 4312)
As to the kind of experiment: BSK_hDFCGF_MMP1: BioMAP Diversity Plus: hDFCGF Assay for Matrix Metallopeptidase 1 (MMP1) Biomarker Activity (AID 2283064). The following applies: primary human foreskin fibroblasts; actives raise or lower the signal. In outline: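 MMP1 levels quantified by ELISA 24 h after dosing human dermal fibroblast cultures, with parallel SRB total-protein staining for overt cytotoxicity. Data fitted in both directions against DMSO baseline.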
With `OCc1c[nH]c2ccccc12`, the AC50 was 0.655 µM (active).

For `c1ccc2cc3ccccc3cc2c1`, the result was inactive.

`COc1cc(C(C)C)c2c(c1)S(=O)(=O)N(COc1cc(=O)n3cccc(OCCN4CCCCC4)c3n1)C2=O`: the AC50 was 1.3 µM (active).

As for `O=S(=O)(O)CCC(F)(F)C(F)(F)C(F)(F)C(F)(F)C(F)(F)C(F)(F)F`, the result was inactive.

For `Cc1nccn1-c1ccc(Sc2cccc(C3(C(N)=O)CCOCC3)c2)cc1`, the concentration at half-maximal activity (AC50) is 2.9 µM (active).

`CC(C)CC(C)O` (configuration not stated): the result was inactive.

`NC(=O)NN=Cc1ccc([N+](=O)[O-])o1`: the outcome was inactive.

`c1ccc(C(O[C@@H]2CCCN(CCc3ccc4c(c3)OCO4)C2)c2ccccc2)cc1`: the outcome was inactive.

Regarding `CCCCOC(=O)c1ccccc1`, the outcome was inactive.

In the case of `FC(F)(F)C(F)(F)C(F)(F)C(F)(F)C(F)(F)C(F)(F)I`, the outcome was inactive.

For `NC(=O)N1c2ccccc2C=Cc2ccccc21`, the outcome was inactive.

Turning to `Cc1nc(-c2ccccn2)ncc1C(=O)Nn1cc(C)c2cc(F)ccc21`, the outcome was inactive.

For `O=C(O)[C@H](O)[C@@H](O)C(=O)O`, the outcome was inactive.

For `Cc1cccc(O)c1C`, the result was inactive.

Regarding `C[Si](C)(C)C(F)(F)C(F)(F)C(F)(F)F`, the outcome was inactive.

In the case of `CCOC(N)=O`, the result was inactive.

As for `OC[C@H]1O[C@@H]2O[C@H]3[C@H](O)[C@@H](O)[C@@H](O[C@H]4[C@H](O)[C@@H](O)[C@@H](O[C@H]5[C@H](O)[C@@H](O)[C@@H](O[C@H]6[C@H](O)[C@@H](O)[C@@H](O[C@H]7[C@H](O)[C@@H](O)[C@@H](O[C@H]1[C@H](O)[C@H]2O)O[C@@H]7CO)O[C@@H]6CO)O[C@@H]5CO)O[C@@H]4CO)O[C@@H]3CO`, the outcome was inactive.

These data come from PubChem BioAssay (EPA / NIEHS).
